Our source for the Potency values is PubChem BioAssay (Tox21).

The structures appear in SMILES notation. Results filed as inconclusive are left out. Some compounds were tested as several samples or in several runs, with calls that do not always agree. The source made the active and inactive calls. Unless noted, calls follow the shape of the full dose curve.

Experiment [1] is described as follows: Nuclear factor erythroid 2-related factor 2/antioxidant responsive element (Nrf2/ARE) small molecule agonists: qHTS cell viability counter screen in human keratinocytes (AID 1919968; active = well fitted curve in the direction sought with a large enough effect in the repeat runs; an effect the other way counts as inactive or inconclusive; also: nearly all actives have a fitted effect of over 55% in size). The essentials:
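Stably transfected HaCaT (KeratinoSens), 1,500/well. Test agents in DMSO were applied for 23 h, 37 C/5% CO2. CellTiter-Fluor was incubated 1 h before the fluorescence read.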
In general terms: Quantitative high-throughput screening tests each substance at several concentrations.

For experiment [2], the target named is KiSS-1 receptor (Homo sapiens) (UniProt Q969F8). Kind of experiment: Human kisspeptin (KISS1R) small molecule agonists, calcium flux assay in KISS1R-HEK293 cells (AID 1920064; active = well fitted curve in the direction sought with a large enough effect in the repeat runs; an effect the other way counts as inactive or inconclusive). The method in brief:
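After overnight (18 h) culture at 37 C/5% CO2, human KISS1R-HEK293 cells received calcium dye for 1 h, then test compound; emission at 540 nm (excitation 480 nm) was tracked for 3 min.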
In general terms: Calcium assays in cells follow changes in intracellular calcium, usually with a dye or a luminescent sensor.

Experiment [3] is described as follows: G protein-coupled receptor (GPCR) small molecule agonists, calcium flux assay: HEK293 wild type cell line counter screen (AID 1920065). The method in brief:
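Following 18 h incubation at 37 C/5% CO2, plates got calcium dye for 1 h; compounds, ATP or DMSO were then pinned in and fluorescence followed kinetically (480/540 nm).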

A short description of experiment [4]: p53 small molecule agonists, cell-based qHTS assay with human liver microsomes (AID 1963577).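 Also: p53 response element beta-lactamase reporter cells with liver microsomes plus NADPH.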 The essentials:
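Metabolically competent format: test substances, human liver microsomes and NADPH (both 0.5 mg/mL final) incubated with p53RE-bla cells 16 h at 37 C. Beta-lactamase reporter signal then quantified by fluorescence.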

Experiment [5] in a line: p53 small molecule agonists, cell-based qHTS assay with rat liver microsomes (AID 1963578). The essentials: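 Each plate received p53RE-bla cells, then compound, then rat liver microsomes and NADPH (both 0.5 mg/mL final). Plates were held 16 h at 37 C, and beta-lactamase activity was detected with LiveBLAzer over 2 h.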
A short description of experiment [6]: p53 small molecule agonists, cell-based qHTS assay with human liver microsomes: qHTS cell viability counter screen (AID 1963579). Also: nearly all actives have a fitted effect of over 45% in size. The method in brief: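 Tox21 library compounds, delivered from DMSO stocks, were tested on p53RE-bla cells together with 0.5 mg/mL human liver microsomes and 0.5 mg/mL NADPH (final) over 16 h at 37 C; CellTiter-Glo luminescence served as the cytotoxicity measure.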

Experiment [7] in a line: p53 small molecule agonists, cell-based qHTS assay with rat liver microsomes: qHTS cell viability counter screen (AID 1963580). Also: nearly all actives have a fitted effect of over 45% in size. The essentials: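 Cytotoxicity counter screen: intracellular ATP measured by CellTiter-Glo luminescence in the same wells as the beta-lactamase reporter read, on HCT-116 p53RE-bla cells exposed 16 h at 37 C to compounds with rat liver microsomes and NADPH, each 0.5 mg/mL final.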

Experiment [8] can be described thus: p53 small molecule agonists, cell-based qHTS assay: qHTS cell viability counter screen (AID 1963581). Also: nearly all actives have a fitted effect of over 45% in size. The essentials: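 qHTS counter screen: 16 h compound exposure at 37 C of p53RE-bla HCT-116 cells (4,000 per well, seeded 5 h prior), cell viability by ATP luminescence.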
Experiment [9] can be described thus: p53 small molecule agonists, cell-based qHTS assay (AID 1963582; active = well fitted activation curve with a large enough effect in the signal ratio in the repeat runs, not every such curve was filed as active; the % refers to the signal ratio). The essentials: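 Measured: fluorescence from cleaved LiveBLAzer substrate. System: p53RE-bla cells, 16 h compound treatment at 37 C, 2 h substrate step at room temperature.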
Experiment [10] deals with 5-hydroxytryptamine receptor 2A (Homo sapiens) (UniProt P28223). Nature of the experiment: 5-hydroxytryptamine receptor 2A (HTR2A) small molecule antagonists, cell-based qHTS assay (AID 1963586). Also: nearly all actives have a fitted effect of over 45% in size. The method in brief: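 CHO cells stably expressing human HTR2A were plated for 18 h at 37 C, then loaded with calcium dye for 1 h. Compounds were preincubated 5 min at room temperature before DOI (4 nM solution) was added. Kinetic fluorescence was read for 3 min.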

Experiment [11] shares this target. Nature of the experiment: 5-hydroxytryptamine receptor 2A (HTR2A) small molecule agonists, cell-based qHTS assay (AID 1963587). Also: nearly all actives have a fitted effect of over 30% in size. The essentials:
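CHO cells stably expressing human HTR2A, plated 18 h, loaded with calcium dye 1 h at 37 C. Agonist mode: compounds added and intracellular calcium fluorescence recorded kinetically for 2 min at 1 sec intervals.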

Experiment [12] deals with Muscarinic acetylcholine receptor M1 (Homo sapiens) (UniProt P11229). Nature of the experiment: Cholinergic receptor muscarinic 1 (CHRM1) small molecule antagonists, cell-based qHTS assay (AID 1963588). Also: nearly all actives have a fitted effect of over 40% in size. The method in brief:
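Compounds were tested at 15 concentrations in three independent runs. Dye-loaded CHRM1-CHO cells were exposed 5 min at room temperature before stimulation by acetylcholine added at 50nM. Intracellular calcium was read kinetically on FDSS for 3 min.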

For experiment [13] the target is unchanged. Kind of experiment: Cholinergic receptor muscarinic 1 (CHRM1) small molecule agonists, cell-based qHTS assay (AID 1963589). Also: nearly all actives have a fitted effect of over 35% in size. The essentials: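 Kinetic fluorescence (1 s intervals) of calcium-sensitive dye in human M1 CHO cells after compound addition; cells pre-incubated 18 h at 37 C/5% CO2 and dye-loaded 1 h.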
A short description of experiment [14]: cAMP Responsive Elements (CRE) small molecule agonists, cell-based qHTS assay (AID 1963590). The essentials:
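Test agents in DMSO were incubated 3 h at 37 C/5% CO2 with CRE-bla HEK 293T cells seeded 18 h earlier; LiveBLAzer B/G FRET substrate was added and read after 2 h at room temperature.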

Experiment [15] is described as follows: cAMP Responsive Elements (CRE) small molecule antagonists, cell-based qHTS assay (AID 1963591; active = well fitted inhibition curve with a large enough effect in the signal ratio in the repeat runs, not every such curve was filed as active; the % refers to the signal ratio). The method in brief:
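Reporter line CRE-bla HEK 293T in dialyzed-FBS DMEM; cells preincubated 18 h, treated 3 h with compound plus NKH477 (0.25 uM final); LiveBLAzer FRET, 2 h RT.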

The target in experiment [16] is Beta-2 adrenergic receptor (Homo sapiens) (UniProt P07550). Kind of experiment: Adrenergic beta2 receptor (ADRB2) small molecule antagonists, cell-based qHTS assay (AID 1963592). Also: nearly all actives have a fitted effect of over 50% in size. Also: potency is read from the fitted curve at half-maximal effect. The essentials:
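Assay format: CHO-ADRB2 cells, 18-20hr seeding at 37C/5% CO2, then compound plus 1nM isoproterenol agonist mix for 0.5hr RT. Homogeneous time-resolved fluorescence cAMP detection after 1hr, expressed as 665/615 nm ratio.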

The target is the same in experiment [17]. Kind of experiment: Adrenergic beta2 receptor (ADRB2) small molecule agonists, cell-based qHTS assay (AID 1963593).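 Also: CHO cells stably overexpressing human ADRB2.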 The essentials:
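CHO cells stably over-expressing ADRB2 were plated overnight at 37C, then dosed with compounds plus a stimulation mix containing 100uM IBMX and 25uM Ro-20-1724 for 0.5hr at room temperature. cAMP was measured by HTRF competition, 1hr.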

In experiment [18] the target is D(2) dopamine receptor (Homo sapiens) (UniProt P14416). Nature of the experiment: Dopamine D2 receptor (DRD2) small molecule agonists, cell-based qHTS assay (AID 1963594). Also: nearly all actives have a fitted effect of over 35% in size. The essentials: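 HEK293 cells stably expressing human DRD2, pre-treated with PDE inhibitor Ro20-1724 (0.1 mM final) and compound 10 min at room temperature, then stimulated with NKH477 (200nM […]) for 30 min. cAMP read by HTRF (665/620 nm).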

For experiment [19] the target is unchanged. Nature of the experiment: Dopamine D2 receptor (DRD2) small molecule antagonists, cell-based qHTS assay (AID 1963595; active = well fitted inhibition curve with a large enough effect in the signal ratio in the repeat runs, with a control signal flat; the % refers to the signal ratio). The method in brief: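 HEK293 cells stably expressing DRD2 were preincubated with 0.1 mM Ro20-1724, then with compound for 10 min at room temperature. Cells were stimulated with 200 nM NKH477 plus 12 nM quinpirole for 30 min, and cAMP was read by HTRF.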

The nature of experiment [20]: Nuclear factor erythroid 2-related factor 2/antioxidant responsive element (Nrf2/ARE) small molecule agonists: luciferase reporter gene qHTS assay in human keratinocytes (AID 1919969). Also: nearly all actives have a fitted effect of over 35% in size. A general note: Reporter assays use an easily measured gene product as a stand-in for the process of interest.

Sequence of KiSS-1 receptor (Homo sapiens) (Q969F8 whole entry, looked up): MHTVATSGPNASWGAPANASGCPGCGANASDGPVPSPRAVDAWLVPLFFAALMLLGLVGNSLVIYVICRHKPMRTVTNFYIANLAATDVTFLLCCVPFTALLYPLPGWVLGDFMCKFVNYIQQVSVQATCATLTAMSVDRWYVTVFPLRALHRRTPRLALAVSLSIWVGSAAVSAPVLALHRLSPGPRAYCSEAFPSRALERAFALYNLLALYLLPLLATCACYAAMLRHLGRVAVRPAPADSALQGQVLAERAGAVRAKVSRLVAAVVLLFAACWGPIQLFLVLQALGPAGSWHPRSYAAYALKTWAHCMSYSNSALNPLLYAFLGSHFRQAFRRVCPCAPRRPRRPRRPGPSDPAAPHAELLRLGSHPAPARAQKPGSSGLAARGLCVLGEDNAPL
Sequence of 5-hydroxytryptamine receptor 2A (Homo sapiens) (P28223 whole entry, looked up): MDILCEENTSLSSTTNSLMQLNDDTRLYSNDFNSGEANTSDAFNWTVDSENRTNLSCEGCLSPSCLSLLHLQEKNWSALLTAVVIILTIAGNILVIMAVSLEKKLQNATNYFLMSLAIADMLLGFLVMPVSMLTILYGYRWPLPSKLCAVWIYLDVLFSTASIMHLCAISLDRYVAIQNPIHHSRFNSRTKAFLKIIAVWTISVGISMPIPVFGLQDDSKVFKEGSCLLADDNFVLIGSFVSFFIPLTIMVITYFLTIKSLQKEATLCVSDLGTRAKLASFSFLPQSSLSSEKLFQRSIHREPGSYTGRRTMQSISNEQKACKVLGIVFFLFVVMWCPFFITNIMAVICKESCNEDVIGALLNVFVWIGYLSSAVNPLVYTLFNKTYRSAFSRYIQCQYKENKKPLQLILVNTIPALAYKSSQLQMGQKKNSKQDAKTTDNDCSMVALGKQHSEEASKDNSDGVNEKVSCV
Sequence of Beta-2 adrenergic receptor (Homo sapiens) (P07550 whole entry, looked up): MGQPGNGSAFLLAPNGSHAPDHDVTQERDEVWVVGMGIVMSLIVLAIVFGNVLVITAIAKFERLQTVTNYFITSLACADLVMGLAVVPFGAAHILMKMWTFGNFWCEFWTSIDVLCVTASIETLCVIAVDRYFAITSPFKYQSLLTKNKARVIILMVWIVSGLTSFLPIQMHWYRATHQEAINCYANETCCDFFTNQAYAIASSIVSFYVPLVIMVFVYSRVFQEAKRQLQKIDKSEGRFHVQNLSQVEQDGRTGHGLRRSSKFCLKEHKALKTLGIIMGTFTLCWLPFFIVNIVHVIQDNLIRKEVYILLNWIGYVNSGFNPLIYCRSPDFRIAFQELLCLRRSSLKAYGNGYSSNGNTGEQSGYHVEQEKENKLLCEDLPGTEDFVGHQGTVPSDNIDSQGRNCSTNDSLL
Sequence of D(2) dopamine receptor (Homo sapiens) (P14416 whole entry, looked up): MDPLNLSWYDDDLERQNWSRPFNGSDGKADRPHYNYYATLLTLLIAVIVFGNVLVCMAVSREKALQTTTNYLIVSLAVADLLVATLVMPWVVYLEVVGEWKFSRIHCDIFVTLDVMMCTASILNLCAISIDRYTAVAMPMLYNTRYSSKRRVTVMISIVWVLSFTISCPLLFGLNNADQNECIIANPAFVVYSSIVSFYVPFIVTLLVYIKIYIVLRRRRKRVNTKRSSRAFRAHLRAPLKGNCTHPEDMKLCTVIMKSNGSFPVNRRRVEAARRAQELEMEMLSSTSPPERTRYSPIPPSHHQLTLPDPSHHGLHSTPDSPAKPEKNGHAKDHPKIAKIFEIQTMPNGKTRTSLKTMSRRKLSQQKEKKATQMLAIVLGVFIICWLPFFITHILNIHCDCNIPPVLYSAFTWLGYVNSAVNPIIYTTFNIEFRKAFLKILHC
Sequence of Muscarinic acetylcholine receptor M1 (Homo sapiens) (P11229 whole entry, looked up): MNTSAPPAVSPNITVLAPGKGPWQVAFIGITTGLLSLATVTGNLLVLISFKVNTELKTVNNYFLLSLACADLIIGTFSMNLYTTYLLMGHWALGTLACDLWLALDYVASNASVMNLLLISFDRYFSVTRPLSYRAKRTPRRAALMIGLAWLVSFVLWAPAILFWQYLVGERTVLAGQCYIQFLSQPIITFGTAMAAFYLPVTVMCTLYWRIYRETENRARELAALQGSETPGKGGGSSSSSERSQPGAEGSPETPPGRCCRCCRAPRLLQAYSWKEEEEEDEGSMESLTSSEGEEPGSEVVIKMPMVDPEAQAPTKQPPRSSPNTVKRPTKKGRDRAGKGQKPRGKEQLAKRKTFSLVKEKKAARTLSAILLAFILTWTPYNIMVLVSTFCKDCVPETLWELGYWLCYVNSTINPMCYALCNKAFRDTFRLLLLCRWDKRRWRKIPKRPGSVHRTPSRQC

Turning to `O=[N+]([O-])c1cncn1CCN1CCOCC1`, the Potency entry in [1], in [2], in experiment [3], in experiment [4], in [5] and in [6] was “inactive” in each case. Also, the Potency entry in experiment [7], in [8], in [9], in experiment [10], in experiment [11] and in experiment [12] was “inactive” throughout. For the same compound, the Potency result in experiment [13], in [14], in experiment [15], in experiment [16], in [17] and in experiment [18] was “inactive” each time. In experiment [19], the Potency entry is “inactive”.

Take `CC1C(C)(C)C2=C(C(=O)CCC2)C1(C)C` (stereo not drawn): the Potency entry in experiment [1], in [2], in [3], in [4], in experiment [5] and in experiment [6] was “inactive” each time. Also, the Potency result in experiment [7], in [8], in [9], in experiment [10], in experiment [11] and in [12] was “inactive” in each case. Besides, the Potency result in experiment [13], in experiment [14], in [15], in [16], in experiment [17] and in experiment [18] was “inactive” each time.

Take `CC(C)CC(C)(O)C#CC(C)(O)CC(C)C` (stereo not drawn): the Potency result in [1], in [2], in experiment [3], in [4], in experiment [5] and in experiment [6] was “inactive” throughout. Further, the Potency result in [7], in experiment [8], in experiment [9], in [10], in experiment [11] and in [12] was “inactive” in each case. For the same compound, the Potency result in experiment [13], in [14], in experiment [15], in experiment [17], in experiment [18] and in experiment [19] was “inactive” throughout. In [16], the Potency was 59.9 µM (active) and inactive.

As for `CCCCCCCCSCC`, the Potency entry in experiment [1], in experiment [2], in [3], in experiment [4], in [5] and in experiment [6] was “inactive” throughout. The Potency result in experiment [7], in experiment [8], in [9], in experiment [10], in [11] and in experiment [12] was “inactive” in each case. Besides, the Potency result in [13], in experiment [14], in [15], in experiment [16], in [17] and in experiment [18] was “inactive” throughout. Also, the Potency entry in experiment [19] is “inactive”.

For `CC(=O)CC(=O)Nc1ccccc1C`, the Potency result in [1], in experiment [20], in experiment [4], in [5], in [6] and in [7] was “inactive” each time. Also, the Potency result in [8], in [9], in experiment [10], in [11], in [12] and in experiment [13] was “inactive” in each case. In addition, the Potency entry in experiment [14], in [15], in experiment [16], in [17], in experiment [18] and in experiment [19] was “inactive” throughout.

For the compound `OCCc1ccccn1`, the Potency entry in [1], in [20], in [3], in experiment [4], in [5] and in experiment [6] was “inactive” in each case. For the same compound, the Potency entry in [7], in experiment [9], in [10], in experiment [11], in experiment [12] and in [13] was “inactive” throughout. Further, the Potency entry in experiment [14], in experiment [15], in [16] and in [18] was “inactive” in each case.

For `C1CSCCS1`, the Potency entry in experiment [1], in experiment [2], in experiment [3], in [4], in experiment [5] and in [6] was “inactive” throughout. The Potency entry in experiment [7], in [8], in [9], in experiment [10], in [11] and in experiment [12] was “inactive” throughout. For the same compound, the Potency result in [13], in experiment [14], in experiment [15], in experiment [16], in experiment [17] and in experiment [18] was “inactive” in each case. In experiment [19], the Potency entry is “inactive”.
